# Bioassay records from PubChem BioAssay.
# The sample as a whole holds a higher share of hits than the screen did.
# FBPA Giardia inh = inhibitors of Giardia lamblia fructose-1,6-bisphosphate aldolase. Potency, µM (series often up to 59.6 µM), most hits filed as inhibitors. purified Giardia FBPA. actives 0.71% (n = 290,000); further: nearly all actives have a fitted effect of over 55% in size
# Target sequence (A8B2U2 whole entry, looked up): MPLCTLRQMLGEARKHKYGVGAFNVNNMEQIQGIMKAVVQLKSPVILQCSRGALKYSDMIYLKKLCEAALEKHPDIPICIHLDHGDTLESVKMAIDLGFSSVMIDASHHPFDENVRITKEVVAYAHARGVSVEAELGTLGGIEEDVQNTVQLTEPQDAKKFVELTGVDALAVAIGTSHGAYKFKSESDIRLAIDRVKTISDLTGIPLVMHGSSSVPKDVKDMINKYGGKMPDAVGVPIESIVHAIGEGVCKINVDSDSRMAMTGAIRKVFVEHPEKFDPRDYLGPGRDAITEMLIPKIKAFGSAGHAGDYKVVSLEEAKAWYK
#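 40 nM FBPA preincubated 10 min at RT with compound (up to 57.5 uM final), then substrate plus GAPDH/TPI/NAD/arsenate coupling and diaphorase/resazurin added. Fluorescence read after 20 min at RT, 525/598 nm.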
# Shiga toxin inh = blocks Shiga toxin action in Vero cells; Vero cells, Shiga toxin protein synthesis inhibition reporter; actives 9.2% (n = 290,000); inhibition, % at 38.7 µM; AID 2315; in the data active means inhibition mostly above about 28%, no sharp cut-off; inactive means mostly below about 43%
# CHX counter = affects cycloheximide protein synthesis inhibition readout, counter-screen | actives 12% (n = 300,000) | AID 2314 | max response, % | cell reporter, cycloheximide protein synthesis inhibition counterscreen; in the data active means max response mostly above about 13%, no sharp cut-off; inactive means mostly below about 14%; further: read at 38.3 µM for the half of the compounds with a filed dose
# LmPK inhibitor = blocks Leishmania mexicana pyruvate kinase activity | Q27686 | purified LmPK, Kinase-Glo ATP luminescence, 1 h | Potency, µM (titrated, usually from 57.5 µM), hits mostly inhibitors | actives 0.37% (n = 290,000) | AID 1721
#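 0.1 nM LmPK, 0.5 mM PEP, 0.1 mM ADP; 50 mM imidazole pH 7.2, 7 mM MgCl2, 50 mM KCl; 1 h RT. Kinase-Glo luminescence readout, normalized to no-enzyme (full inhibition) and uninhibited wells.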
# RE007 growth inh = less growth of the S. pombe RE007 Vpr strain; S. pombe RE007 Vpr strain, BacTiter-Glo ATP luminescence, 24 h; Potency, µM (highest dose often 92.2 µM), usual class: inhibitors; actives 0.21% (n = 360,000); AID 651644; active means well fitted falling curve with a large enough effect; inconclusive means small, poorly fitted or top-dose-only effect; inactive means no such curve, though single readings can be large or run the other way; further: nearly all actives have a fitted effect of over 50% in size
#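 Fission yeast strain RE007, carrying one chromosomally integrated HIV-1 vpr copy, was seeded at OD 0.01 in PMG+AL medium with 23 nL pinned compound. After 24 h at 30 °C and 99% humidity, viability was read by BacTiter-Glo luminescence.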
# TbPYK inhibitor = T. brucei pyruvate kinase inhibition | TbPYK enzyme, Kinase-Glo Plus ATP luminescence, 45 min | Q57TT1 | actives 0.12% (n = 410,000) | AID 624173 | Potency, µM (highest dose often 76.8 µM), usual class: inhibitors; further: nearly all actives have a fitted effect of over 50% in size
#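 Activity of T. brucei pyruvate kinase was followed by Kinase-Glo Plus luminescence after the enzyme reacted 45 min at room temperature with 130 uM ADP (final) and substrate. Test compounds were added before ADP at multiple concentrations.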
# Hits are given with their value; - = inactive; ? = inconclusive; . = no result shown; + = active, no number; [ ] = remark or other dose. Unless noted, the call rests on the fitted dose curve; in most records, active means well fitted curve in the direction sought with a large enough effect; inconclusive means small, poorly fitted or top-dose-only effect, or another doubt; inactive means no such curve, though single readings can be large; an effect the other way counts as inactive or inconclusive.
SMILES,FBPA Giardia inh,Shiga toxin inh,CHX counter,LmPK inhibitor,RE007 growth inh,TbPYK inhibitor
O=C(CSCc1ccc(Cl)cc1)N/N=C/c1ccccc1,18µM,-,-,-,-,-
Cc1ccc(CSCCNC(=O)c2ccc(N(C)S(=O)(=O)c3ccccc3)cc2)cc1,-,-,-,-,-,-
COc1ccc(-c2cn3cc(Br)cnc3n2)cc1,-,-,24.6,-,-,-
COc1ccc([N+](=O)[O-])c2c1CCN2C(=O)CC[C@H](N)C(=O)O,-,.,.,.,.,.
O=C(Cn1c(=O)oc2ccccc21)NCc1ccccc1Cl,.,.,.,.,.,-
Cc1ccc(-n2c(=O)c3cccnc3n2CC(=O)Nc2cc(C)cc(C)c2)cc1,.,.,.,.,.,-
COc1ccccc1-c1nnc(SCC(=O)N2CCCCC2)o1,.,-,23,-,-,-
COCC(=O)Nc1ccc(C(=O)Nc2ccccc2Cl)cc1,-,92.1,32.5,-,.,.
CCOCCc1nn2c(=O)cc(COC(=O)c3ccc4c(c3)OCO4)nc2s1,.,.,.,.,.,-
COC(=O)c1ccc(N2C(=O)CC(N3CCOCC3)C2=O)cc1 (centres undefined),-,-,-,-,28µM,-
Cc1ccc2oc(=O)c3c4cc(O)c(O)cc4oc3c2c1,-,.,.,.,.,.
CC1(C)CC(=O)c2cc(C(=O)Nc3ccccc3Cl)c(=O)n(-c3ccc(Cl)cc3)c2C1,.,.,.,.,.,-
COc1ccc(N2CC(NC(=O)c3ccc(S(=O)(=O)N4CCCCC4)cc3)CC2=O)cc1 (centres undefined),.,.,.,.,.,-
CN(c1ccccc1)c1nc(N)c([N+](=O)[O-])c(N2CCCC2)n1,-,80.9,36.9,-,-,-
Nc1oc2ccccc2c(=O)c1-c1ccc2c(c1)OCO2,-,72,41,-,-,-
CCN(CC)c1ccc2cc(-c3nc4ccccc4[nH]3)c(=O)oc2c1,-,81,49,-,-,-
CSc1cccc(NC(=O)c2sc3nc4n(c(=O)c3c2C)CCC4)c1,.,50,17,-,-,-
CC1=NN(c2nc(-c3ccc(F)cc3)cs2)C(=O)C1,-,-,-,-,-,-
Cn1cc(C(=O)NCCc2ccc(Cl)cc2)c(=O)c2cc(S(=O)(=O)N3CCOCC3)ccc21,.,.,.,.,.,-
CC(=O)c1sc(NC(=O)c2ccc(Cl)cc2)nc1C,-,71.0,29.9,-,-,-
Cc1cccc2c1-c1sc(C(=O)N(C)c3cccc(C(F)(F)F)c3)cc1CO2,.,.,.,.,.,-
CC(=O)c1cc2c(=O)c3ccccc3oc2nc1C,.,.,.,.,-,-
COc1cc2cc(C(=O)Nc3ccc4c(c3)OCCO4)[nH]c2cc1OC,.,103,47,-,-,-
O=C(N/N=C(\c1ccccc1)c1ccccn1)c1ccccc1Cl,-,-,-,-,-,-
Cn1ncc(Cl)c1C(=O)N1CCN(C(=O)c2ccco2)CC1,-,-,-,-,-,-
SMILES,FBPA Giardia inh,Shiga toxin inh,CHX counter,LmPK inhibitor,RE007 growth inh,TbPYK inhibitor
COc1cc(/C=C/c2ccc3cccc(OC)c3n2)c(OC(C)=O)c([N+](=O)[O-])c1,-,-,-,-,-,-
COC(=O)c1ccccc1NC(=O)CN(c1ccccc1OC)S(C)(=O)=O,.,.,.,.,.,-
COC(=O)[C@@H](NC(=O)N1CCc2nc(COc3ccccc3)c3c(c2C1)CO[C@@H](C)C3)C(C)C,-[12.9 µM],.,.,-[11.5 µM],.,.
O=C(c1ccc(O)cc1)c1ccc(Cl)cc1,-,-,21.4,-,-,-
O=C(/C=C/c1ccc2c(c1)OCO2)c1cccs1,-,.,.,.,.,.
Cc1c(N)c(C(C)(C)C)cc(C(C)(C)C)c1[N+](=O)[O-],-,-,-,-,32µM,-
CSc1nnc([C@H](Cc2c[nH]c3ccccc23)NC(=O)OC(C)(C)C)o1,-,65,26,-,-,-
CC(=O)N1CCC2(CCCN(c3ccccn3)C2)CC1,-,.,.,.,.,-
Cc1ccccc1NC(=O)CSc1nccn1Cc1ccco1,.,.,.,.,-,-
O=C(O/N=C1\CCCc2ccccc21)c1ccc(F)cc1,-,21,16,-,-,-
COc1ccccc1C(=O)NNC(=O)c1cccc(O)c1,-,-,23,-,-,-
NC(=O)C1(Nc2ccc(-c3ccc(Br)cc3)cc2)CCCC1,.,.,.,.,-,-
Cc1cccc(NC(=S)NN(Cc2ccccc2)c2ccccc2)c1C,-,-,-,-,-,-
CC(C)[C@H](NC(=O)[C@@H](Cc1c[nH]c2ccccc12)NC(=O)[C@H](Cc1ccc(O)cc1)NC(=O)[C@@H](N)CC(=O)O)C(=O)N[C@H](Cc1c[nH]c2ccccc12)C(=O)N[C@H](Cc1c[nH]c2ccccc12)C(=O)N[C@@H](CCCCN)C(N)=O,-,-,-,.,.,.
COc1ccc(NC(=O)c2ccc(Cl)nc2)cc1S(=O)(=O)N1CCOCC1,.,.,.,.,-,-
Cc1ccc(/C=N/Nc2ccccn2)s1,-,102.2,39.9,-,-,-
Fc1ccc(COc2cccc3cccnc23)cc1,-,91,41,-,-,-
CCOC(=O)C1CCCN(C(=O)Cn2ncc3c(C)n(Cc4ccccc4Cl)c(C)c3c2=O)C1 (centres undefined),.,.,.,.,.,-
C=CCN(CC=C)C(=O)c1ccc(OC2CCN(S(=O)(=O)N(C)C)CC2)cc1,-,87.2,53.4,-,-,-
COc1ccc(NC(=O)C(OC(=O)c2ccc([N+](=O)[O-])o2)c2ccccc2)cc1Cl (centres undefined),-,-,20,-,-,-
O=C(O)c1cc(N/N=C/c2c[nH]c3ccccc23)ccc1Cl,-,+,58.1,-,-,-
S=c1[nH]c2ccccc2n1CCOc1ccccc1,-,.,21,-,-,?
O=C(N/N=C/c1ccc(Cl)cc1Cl)Nc1ccccc1,-,-,9.2,-,-,-
Nc1c(Cl)ncnc1N/N=C/c1cccc(O)c1,-,50,26,-,-,-
CN1CCC(=O)N([C@H](CC#N)c2ccccc2)CC1,-,-,-,-,-,-
COc1ccc(S(=O)(=O)N2CCCCCC2)cc1NC(=O)c1ccccc1,.,-,-,-,-,-
O=C(NCCc1ccccc1)c1n[nH]c(=O)c2ccccc12,-,-,27,-,-,-
CC(CNc1nc2ccccc2c2nc(-c3ccccc3)nn12)c1ccccc1 (centres undefined),.,.,.,.,.,-
Nc1ccc2nc(N)sc2c1,.,.,.,.,-,-
O=C(/C=C/c1ccccc1[N+](=O)[O-])c1ccccc1Br,-,47.1,14.1,-,28.2µM,-
